Measurements taken from PubChem BioAssay (NCI).
Compounds without any hit were thinned out: in the full panel of roughly 83,000, 20% have a hit.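 Plates (96-well) were seeded with cells, treated with compound at one concentration, and incubated for 48 hours before percent growth was determined.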 A number with no mark means an inactive call. Calls of active or inactive are those of the source. The calls were made as follows: active = growth percent below 10; inactive = the rest.

test system: DU-145 prostate; assay: NCI-60 one-dose screen, 48 h (100 = growth as untreated, 0 = no growth, -100 = all killed); settings: 10 µM unless noted

| SMILES | growth |
| --- | --- |
| CCOc1ccc(/C=C/C=N/NC(N)=S)cc1 | 92.9% |
| C=C1C(=O)O[C@H]2[C@H]1CC/C(COC(=O)NCCc1cccc(OC)c1)=C\CC[C@@]1(C)O[C@@H]21 | 16.5% |
| Cc1c(C2=NNC(c3ccc4c(c3)OCO4)C2)[n+]([O-])c2ccccc2[n+]1[O-] (stereo not drawn) | 103% |
| O=S(=O)(NCCCNc1cc(-c2cn(-c3ccccc3)nc2-c2cccc(O)c2)ccn1)c1ccc(Br)cc1 | 31.3% |
| COc1cccc2nc(Nc3ccc(NC(=O)c4ccc5ncccc5c4)cc3)ccc12 | 89.6% |
| COc1ncc(-c2ccc3ncnc(Nc4cccc(Cl)c4)c3c2)cc1NS(=O)(=O)CCN1CCOCC1 | 18.6% |
| O=C(OCCCCOC(=O)n1cnc2ccccc21)n1cnc2ccccc21 | 105% |
| Cc1cc(C)c2c(=O)[nH]c(SCC(=O)Nc3cccc(S(=O)(=O)N(C)C)c3)nc2n1 | 101% |
| Cc1ccc(S(=O)(=O)OCC(=O)Nc2ccc(C(=O)O)c(O)c2)cc1 | 100% |
| CN(C)c1nc(N)c(N=O)c(N)n1 | 113% |
| Cc1nc2scc(-c3ccccc3)n2c(=O)c1CCO | 108% |
| Cc1ccc2c(c1)C(C)Cc1c(ncnc1-n1cnc3ccccc31)N2C (stereo not drawn) | 8.43% (active) |
| O=S(=O)(NCCNc1cc(-c2cn(-c3ccccc3)nc2-c2ccccc2)ccn1)c1cccc2ccccc12 | 68.9% |
| CCCCCCOc1ccc(C2(Cl)c3ccccc3N(C)c3ccccc32)cc1 | 55.7% |
| CN(C)C1CCC(NC2=CC(=O)C=CC2=O)CC1 (stereo not drawn) | 107% |
| CC(=O)N1Cc2ccccc2C(C)Cc2cc(Cl)ccc21 (stereo not drawn) | 114% |
| NC(N)=NC(N)=Nc1ccccc1-c1ccccc1 | 114% |
| Cc1oc2ncnc(Nc3ccccc3)c2c1C(=O)NCCO | 105% |
| Cc1cc(NC(=O)COC(=O)c2sc3cc(F)ccc3c2Cl)no1 | 116% |
| CC1(C)OC2COC3(C(=O)O)OC(C)(C)OC3C2O1 (stereo not drawn) | 108% |
| C/C(=C\c1csc(C)n1)[C@@H]1C[C@@H]2O[C@]2(C)CCC[C@H](C)[C@H](O)[C@@H](C)C(=O)C(C)(C)[C@@H](O)CC(=O)N1 | -78.9% (active) |
| COc1cc2c(cc1OCCCCn1c(-c3cc(=O)c4ccccc4o3)nc3ccccc31)N=C[C@@H]1CCCN1C2=O | 118% |
| COc1cc(-c2csc(NC(=O)c3cc(C(F)(F)F)cc(C(F)(F)F)c3)n2)cc(OC)c1OC | 35% |
